Data on 19 compounds can be found in PubChem BioAssay (EPA / NIEHS).

Structures are written as SMILES. Active and inactive are the calls of the source. How the source made its calls: active means hit-call score of the fitted dose curve at least 0.9, where 1 is the maximum; inactive means score below 0.9.

Read-out in this assay: Cytochrome P450 (CYP1A1), CYP1A1 (gene 1543)
Nature of the assay: LTEA_HepaRG_CYP1A1: Life Technologies and Expression Analysis (LTEA) Assay for Cytochrome P450 (CYP1A1) using HepaRG (AID 2283454). Particulars: mRNA level, 48 h; actives raise or lower the signal. The method, boiled down:
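Induction of CYP1A1 mRNA in a human hepatic cell line was measured 48 h after dosing, with 1 mM phenobarbital as induction positive control and 0.5% DMSO vehicle as baseline for bidirectional curve fitting.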
For the compound `CCOC(=O)c1ccc(O)cc1`, the compound was classed as inactive.
On to `CCCN(CCC)c1c([N+](=O)[O-])cc(C(F)(F)F)c(N)c1[N+](=O)[O-]`, for which the AC50 was 9.51 µM (active).
Turning to `O=C(c1ccccc1)C1CCCCC1`, the compound was classed as inactive.
In the case of `C=CCOC(Cn1ccnc1)c1ccc(Cl)cc1Cl` (centres undefined), the AC50 is 12.1 µM (active).
Regarding `CC(C)CCCCCCc1ccc(O)cc1`, the AC50 is 50 µM (active).
For `COCCO`, the call was inactive.
For `N[C@@H](Cc1cc(I)c(Oc2ccc(O)c(I)c2)c(I)c1)C(=O)O`, the AC50 was 0.0392 µM (active).
Consider `COc1c(Cl)ccc(Cl)c1C(=O)O`, for which the outcome was inactive.
In the case of `CCC(C)OC(=O)N1CCCCC1CCO` (centres undefined), the AC50 is 64 µM (active).
As to `CC(C)(C)[C@@H](O)[C@@H](Cc1ccc(Cl)cc1)n1cncn1`, the concentration at half-maximal activity (AC50) is 33.9 µM (active).
Consider `O=C(O)C1(C(=O)Nc2ccc(Cl)cc2Cl)CC1`, for which the AC50 was 50 µM (active).
For the compound `OB(O)O`, the result was inactive.
For `CC(=O)[C@H]1CC[C@H]2[C@@H]3CCC4=CC(=O)CC[C@]4(C)[C@H]3CC[C@]12C`, the half-maximal activity concentration (AC50) is 34.6 µM (active).
On to `CCCCC(CC)CN1C(=O)C2C3C=CC(C3)C2C1=O` (centres undefined), for which the AC50 was 12.6 µM (active).
`CCN(Cc1c(F)cccc1Cl)c1c([N+](=O)[O-])cc(C(F)(F)F)cc1[N+](=O)[O-]`: the AC50 was 14.8 µM (active).
For `C[C@]12C[C@H](O)[C@H]3[C@@H](CCC4=CC(=O)CC[C@@]43C)[C@@H]1CC[C@@H]2C(=O)CO`, the AC50 is 50 µM (active).
`C#CCOC(=O)[C@@H](C)Oc1ccc(Oc2ncc(Cl)cc2F)cc1`: the AC50 was 33 µM (active).
Turning to `Cc1nn(C)c(Oc2ccccc2)c1C=NOCc1ccc(C(=O)OC(C)(C)C)cc1`, the AC50 was 19.6 µM (active).
With `CCOC(=O)C(C)Oc1ccc(Oc2nc3ccc(Cl)cc3o2)cc1` (centres undefined), the AC50 was 56.7 µM (active).

By AC50 is commonly meant the midpoint of the concentration-response curve, whichever way the signal moves.
